Legend:
Assay in all cases: yeast three-hybrid, YBZ-1, SC-Leu-His + 0.5 mM 3-AT, 4 days
Settings in all cases: tags: N-Gal4 AD-HA kept; label: inside an RPR1-promoter hybrid RNA with tandem MS2 sites; ssRNA
PUM1 PUF domain R5-PRG = PUM1 PUF domain R5-PRG (Homo sapiens, UniProt Q14671 828-1176, C1007P;Q1011G)
Outline: (§1)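 The interaction score is the logarithmic change in variant frequency from input to selection. It uses log2, with a pseudocount of 1 for absent variants, and frequencies came from PCR-amplified, Illumina-sequenced repeat regions. The libraries were Pumilio-1 PUF domains randomized at the three base-contacting residues per repeat, co-expressed with matching RNA elements in strain YBZ-1 (LexA–MS2 coat fusion, HIS3 reporter). Plating lasted four days on SC-Leu (input) or SC-Leu-His + 0.5 mM 3-AT (selection).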

PUM1 PUF domain R5-RRV = PUM1 PUF domain R5-RRV (Homo sapiens, UniProt Q14671 828-1176, C1007R;Q1011V)
Outline: as §1

PUM1 PUF domain R5-RHH = PUM1 PUF domain R5-RHH (Homo sapiens, UniProt Q14671 828-1176, C1007R;R1008H;Q1011H)
Outline: as §1

PUM1 PUF domain R5-SAP = PUM1 PUF domain R5-SAP (Homo sapiens, UniProt Q14671 828-1176, C1007S;R1008A;Q1011P)
Outline: as §1

PUM1 PUF domain R5-KPL = PUM1 PUF domain R5-KPL (Homo sapiens, UniProt Q14671 828-1176, C1007K;R1008P;Q1011L)
Outline: as §1

PUM1 PUF domain R5-KSL = PUM1 PUF domain R5-KSL (Homo sapiens, UniProt Q14671 828-1176, C1007K;R1008S;Q1011L)
Outline: as §1

PUM1 PUF domain R1-KLM = PUM1 PUF domain R1-KLM (Homo sapiens, UniProt Q14671 828-1176, S863K;R864L;Q867M)
Outline: as §1

PUM1 PUF domain R7-GRR = PUM1 PUF domain R7-GRR (Homo sapiens, UniProt Q14671 828-1176, S1079G;N1080R;E1083R)
Outline: as §1

PUM1 PUF domain R7-GSK = PUM1 PUF domain R7-GSK (Homo sapiens, UniProt Q14671 828-1176, S1079G;N1080S;E1083K)
Outline: as §1

PUM1 PUF domain R3-VWF = PUM1 PUF domain R3-VWF (Homo sapiens, UniProt Q14671 828-1176, C935V;R936W;Q939F)
Outline: as §1

PUM1 PUF domain R3-RAS = PUM1 PUF domain R3-RAS (Homo sapiens, UniProt Q14671 828-1176, C935R;R936A;Q939S)
Outline: as §1

PUM1 PUF domain R1-RSV = PUM1 PUF domain R1-RSV (Homo sapiens, UniProt Q14671 828-1176, S863R;R864S;Q867V)
Outline: as §1

Sequence of PUM1 PUF domain R5-RRV (Q14671 828-1176 C1007R/Q1011V): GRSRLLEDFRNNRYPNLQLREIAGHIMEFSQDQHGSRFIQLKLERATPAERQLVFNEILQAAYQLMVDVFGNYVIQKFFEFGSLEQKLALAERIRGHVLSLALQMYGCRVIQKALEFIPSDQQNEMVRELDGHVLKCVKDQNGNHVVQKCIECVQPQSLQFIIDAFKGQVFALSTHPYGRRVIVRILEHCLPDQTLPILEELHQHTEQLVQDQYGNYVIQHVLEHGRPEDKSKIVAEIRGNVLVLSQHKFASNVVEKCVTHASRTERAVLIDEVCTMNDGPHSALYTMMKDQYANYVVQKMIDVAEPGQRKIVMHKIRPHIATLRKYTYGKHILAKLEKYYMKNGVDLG
Sequence of PUM1 PUF domain R5-PRG (Q14671 828-1176 C1007P/Q1011G): as the sequence (Q14671 828-1176 C1007R/Q1011V) above, with R180P, V184G counted along it
Sequence of PUM1 PUF domain R5-KSL (Q14671 828-1176 C1007K/R1008S/Q1011L): as the sequence (Q14671 828-1176 C1007R/Q1011V) above, with R180K, R181S, V184L counted along it
Sequence of PUM1 PUF domain R1-KLM (Q14671 828-1176 S863K/R864L/Q867M): as the sequence (Q14671 828-1176 C1007R/Q1011V) above, with S36K, R37L, Q40M, R180C, V184Q counted along it
Sequence of PUM1 PUF domain R3-RAS (Q14671 828-1176 C935R/R936A/Q939S): as the sequence (Q14671 828-1176 C1007R/Q1011V) above, with C108R, R109A, Q112S, R180C, V184Q counted along it
Sequence of PUM1 PUF domain R7-GSK (Q14671 828-1176 S1079G/N1080S/E1083K): as the sequence (Q14671 828-1176 C1007R/Q1011V) above, with R180C, V184Q, S252G, N253S, E256K counted along it
Sequence of PUM1 PUF domain R3-VWF (Q14671 828-1176 C935V/R936W/Q939F): as the sequence (Q14671 828-1176 C1007R/Q1011V) above, with C108V, R109W, Q112F, R180C, V184Q counted along it
Sequence of PUM1 PUF domain R7-GRR (Q14671 828-1176 S1079G/N1080R/E1083R): as the sequence (Q14671 828-1176 C1007R/Q1011V) above, with R180C, V184Q, S252G, N253R, E256R counted along it
Sequence of PUM1 PUF domain R5-KPL (Q14671 828-1176 C1007K/R1008P/Q1011L): as the sequence (Q14671 828-1176 C1007R/Q1011V) above, with R180K, R181P, V184L counted along it
Sequence of PUM1 PUF domain R1-RSV (Q14671 828-1176 S863R/R864S/Q867V): as the sequence (Q14671 828-1176 C1007R/Q1011V) above, with S36R, R37S, Q40V, R180C, V184Q counted along it
Sequence of PUM1 PUF domain R5-RHH (Q14671 828-1176 C1007R/R1008H/Q1011H): as the sequence (Q14671 828-1176 C1007R/Q1011V) above, with R181H, V184H counted along it
Sequence of PUM1 PUF domain R5-SAP (Q14671 828-1176 C1007S/R1008A/Q1011P): as the sequence (Q14671 828-1176 C1007R/Q1011V) above, with R180S, R181A, V184P counted along it

Q: “GGCUAGAACUAGUGGAUCCCCCGGCGCCCGGCGGCUCGAGCCCGGGUAAGUGUGAAUAGUCUGCAUGCCGCCGGGCGCCAUGCCUGCAGGUCGACUCUAGAAAACAUG” was tested. Which binding signal (PUM1 PUF domain R5-PRG) did it give?
A: 2.67 log2 enrichment (interaction score)

Q: And the binding signal (PUM1 PUF domain R5-RRV)?
A: 1.41 log2 enrichment (interaction score)

Q: And the binding signal (PUM1 PUF domain R5-RHH)?
A: 3.25 log2 enrichment (interaction score)

Q: And the binding signal (PUM1 PUF domain R5-SAP)?
A: 3.23 log2 enrichment (interaction score)

Q: “GGCUAGAACUAGUGGAUCCCCCGGCGCCCGGCGGCUCGAGCCCGGGUAAGUGUCAAUAGUCUGCAUGCCGCCGGGCGCCAUGCCUGCAGGUCGACUCUAGAAAACAUG” was tested. Which binding signal (PUM1 PUF domain R5-KPL) did it give?
A: 4.18 log2 enrichment (interaction score)

Q: What about the binding signal (PUM1 PUF domain R5-KSL) of the same sequence?
A: 3.79 log2 enrichment (interaction score)

Q: What about the binding signal (PUM1 PUF domain R5-PRG) of the same sequence?
A: 1.67 log2 enrichment (interaction score)

Q: What about the binding signal (PUM1 PUF domain R5-RRV) of the same sequence?
A: 4.84 log2 enrichment (interaction score)

Q: “GGCUAGAACUAGUGGAUCCCCCGGCGCCCGGCGGCUCGAGCCCGGGUAAGUGUAAAUGGUCUGCAUGCCGCCGGGCGCCAUGCCUGCAGGUCGACUCUAGAAAACAUG” was tested. Which binding signal (PUM1 PUF domain R1-KLM) did it give?
A: 0.59 log2 enrichment (interaction score)

Q: For “GGCUAGAACUAGUGGAUCCCCCGGCGCCCGGCGGCUCGAGCCCGGGUAAGUUUAAAUAGUCUGCAUGCCGCCGGGCGCCAUGCCUGCAGGUCGACUCUAGAAAACAUG”, which binding signal (PUM1 PUF domain R7-GRR) is on record?
A: 5.06 log2 enrichment (interaction score)

Q: What about the binding signal (PUM1 PUF domain R7-GSK) of the same sequence?
A: 4.61 log2 enrichment (interaction score)

Q: How did the binding signal (PUM1 PUF domain R5-KSL) turn out when “GGCUAGAACUAGUGGAUCCCCCGGCGCCCGGCGGCUCGAGCCCGGGUAAGUGUUAAUAGUCUGCAUGCCGCCGGGCGCCAUGCCUGCAGGUCGACUCUAGAAAACAUG” was run?
A: 3.78 log2 enrichment (interaction score)

Q: What about the binding signal (PUM1 PUF domain R5-PRG) of the same sequence?
A: 3.9 log2 enrichment (interaction score)

Q: And the binding signal (PUM1 PUF domain R5-RRV)?
A: 4.92 log2 enrichment (interaction score)

Q: “GGCUAGAACUAGUGGAUCCCCCGGCGCCCGGCGGCUCGAGCCCGGGUAAGUGUAAUUAGUCUGCAUGCCGCCGGGCGCCAUGCCUGCAGGUCGACUCUAGAAAACAUG” was tested. Which binding signal (PUM1 PUF domain R3-VWF) did it give?
A: 2.85 log2 enrichment (interaction score)

Q: What about the binding signal (PUM1 PUF domain R3-RAS) of the same sequence?
A: 3.67 log2 enrichment (interaction score)

Q: Which results are given for “GGCUAGAACUAGUGGAUCCCCCGGCGCCCGGCGGCUCGAGCCCGGGUAAGUGUAAAUCGUCUGCAUGCCGCCGGGCGCCAUGCCUGCAGGUCGACUCUAGAAAACAUG”?
A: binding signal (PUM1 PUF domain R1-RSV): 3.6 log2 enrichment (interaction score); binding signal (PUM1 PUF domain R1-KLM): 3.89 log2 enrichment (interaction score)
